# Results as given in article PMC7862700, “An all-to-all approach to the identification of sequence-specific readers for epigenetic DNA modifications on cytosine”.
# Tests used:
# Experiment in all cases: DAPPL (digital affinity profiling via proximity ligation, sequencing); 10 mM Tris-HCl pH 7.5, 50 mM NaCl, 1 mM DTT, 4% glycerol, room temperature, 30 min; GST-TFs on glutathione beads, 16-mer random dsDNA library, 0.1% formaldehyde crosslink after washing; high values mean tight binding
# Conditions in all cases: protein: recombinant; tags: N-terminal GST; dsDNA, one strand shown
# ELK1 = molecular target: T1, ELK1 (Homo sapiens, UniProt P19419 1-428)
# T1 sequence: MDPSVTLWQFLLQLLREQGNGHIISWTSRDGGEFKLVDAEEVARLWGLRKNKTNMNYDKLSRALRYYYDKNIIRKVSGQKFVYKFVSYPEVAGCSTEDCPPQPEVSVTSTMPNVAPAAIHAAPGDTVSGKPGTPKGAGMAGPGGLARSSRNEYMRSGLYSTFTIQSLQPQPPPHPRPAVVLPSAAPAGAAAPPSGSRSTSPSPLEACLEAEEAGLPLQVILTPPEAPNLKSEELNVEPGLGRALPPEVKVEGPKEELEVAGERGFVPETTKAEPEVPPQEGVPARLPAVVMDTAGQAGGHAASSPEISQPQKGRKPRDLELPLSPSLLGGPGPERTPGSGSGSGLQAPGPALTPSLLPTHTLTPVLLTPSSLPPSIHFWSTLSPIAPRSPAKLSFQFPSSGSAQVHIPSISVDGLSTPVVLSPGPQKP
# Summary of the method: (§1)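 A tag-only sample was pooled with DNA-barcoded human transcription factors that had been expressed in yeast as GST fusions and captured on glutathione beads. The pools were incubated for 30 min at room temperature with 200 nmole of a random double-stranded 16-mer DNA library in Tris/NaCl/DTT/glycerol buffer, then washed, crosslinked with 0.1% formaldehyde, proximity-ligated (BsaI/T4 ligase, 1 h, 37 °C), PCR-amplified and sequenced on an Illumina NextSeq500. Binding signal is each hexamer's read frequency for a factor divided by its frequency for the tag-only sample.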
# GABPA = molecular target: T2, GABPA (Homo sapiens, UniProt Q06546 1-454)
# T2 sequence: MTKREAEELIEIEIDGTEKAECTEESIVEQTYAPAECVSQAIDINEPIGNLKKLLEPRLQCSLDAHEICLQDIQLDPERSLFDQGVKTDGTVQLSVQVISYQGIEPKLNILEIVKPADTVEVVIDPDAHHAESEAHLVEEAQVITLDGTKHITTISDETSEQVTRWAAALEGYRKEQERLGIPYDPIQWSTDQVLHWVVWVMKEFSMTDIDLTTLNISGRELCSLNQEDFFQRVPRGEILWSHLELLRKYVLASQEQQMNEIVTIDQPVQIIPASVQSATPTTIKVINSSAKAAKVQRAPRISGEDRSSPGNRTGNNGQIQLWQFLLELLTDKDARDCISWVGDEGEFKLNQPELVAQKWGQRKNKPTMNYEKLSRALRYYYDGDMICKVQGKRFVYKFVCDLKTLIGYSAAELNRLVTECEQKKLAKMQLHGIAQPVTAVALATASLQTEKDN
# Summary of the method: as §1
# ERG = molecular target: T3, ERG (Homo sapiens, UniProt P11308 1-479)
# T3 sequence: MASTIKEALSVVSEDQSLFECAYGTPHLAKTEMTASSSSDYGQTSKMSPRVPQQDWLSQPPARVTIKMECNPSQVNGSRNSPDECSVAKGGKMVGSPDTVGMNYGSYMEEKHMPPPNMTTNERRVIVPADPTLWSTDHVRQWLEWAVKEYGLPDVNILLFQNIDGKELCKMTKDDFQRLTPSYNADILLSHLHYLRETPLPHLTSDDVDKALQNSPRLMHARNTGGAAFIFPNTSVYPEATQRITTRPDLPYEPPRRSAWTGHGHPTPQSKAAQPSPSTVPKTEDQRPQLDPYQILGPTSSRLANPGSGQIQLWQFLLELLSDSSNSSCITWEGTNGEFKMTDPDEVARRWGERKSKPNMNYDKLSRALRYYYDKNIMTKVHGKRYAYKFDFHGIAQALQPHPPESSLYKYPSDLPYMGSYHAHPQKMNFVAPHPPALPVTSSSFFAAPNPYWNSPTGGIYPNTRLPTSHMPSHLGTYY
# Summary of the method: as §1
# EHF = molecular target: T4, EHF (Homo sapiens, UniProt Q9NZC4 1-300)
# T4 sequence: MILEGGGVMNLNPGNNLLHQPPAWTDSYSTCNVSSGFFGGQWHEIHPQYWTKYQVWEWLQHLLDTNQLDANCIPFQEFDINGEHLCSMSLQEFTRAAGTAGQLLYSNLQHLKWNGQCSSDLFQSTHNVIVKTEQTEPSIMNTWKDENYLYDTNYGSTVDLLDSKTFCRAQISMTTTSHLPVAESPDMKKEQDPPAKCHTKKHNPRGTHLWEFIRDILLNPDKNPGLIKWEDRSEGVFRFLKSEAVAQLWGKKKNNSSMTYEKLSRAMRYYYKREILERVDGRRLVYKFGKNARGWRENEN
# Summary of the method: as §1
# FEV = molecular target: T5, FEV (Homo sapiens, UniProt Q99581 1-238)
# T5 sequence: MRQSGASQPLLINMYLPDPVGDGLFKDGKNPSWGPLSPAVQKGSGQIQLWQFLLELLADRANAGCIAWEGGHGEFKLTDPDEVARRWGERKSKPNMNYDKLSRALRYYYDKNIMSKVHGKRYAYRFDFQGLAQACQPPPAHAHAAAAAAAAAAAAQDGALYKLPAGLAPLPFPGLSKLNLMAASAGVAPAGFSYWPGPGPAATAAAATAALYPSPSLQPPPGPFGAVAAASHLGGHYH
# Summary of the method: as §1
# ETV5 = ETV5 (Homo sapiens, UniProt P41161 1-510)
# Summary of the method: as §1
# ELF4 = ELF4 (Homo sapiens, UniProt Q99607 1-663)
# Summary of the method: as §1
# ELK4 = molecular target: T6, ELK4 (Homo sapiens, UniProt P28324-2 1-405)
# T6 sequence: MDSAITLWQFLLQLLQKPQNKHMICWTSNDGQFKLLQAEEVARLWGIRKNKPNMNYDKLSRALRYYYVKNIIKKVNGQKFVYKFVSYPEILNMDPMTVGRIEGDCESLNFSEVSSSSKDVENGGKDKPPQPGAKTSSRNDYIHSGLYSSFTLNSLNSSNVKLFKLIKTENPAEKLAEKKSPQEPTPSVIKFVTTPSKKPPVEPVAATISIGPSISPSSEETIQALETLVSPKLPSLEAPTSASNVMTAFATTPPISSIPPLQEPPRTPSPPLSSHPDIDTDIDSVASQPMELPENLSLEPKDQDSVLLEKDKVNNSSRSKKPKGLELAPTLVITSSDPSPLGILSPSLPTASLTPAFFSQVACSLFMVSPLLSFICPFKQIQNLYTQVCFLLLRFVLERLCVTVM
# Summary of the method: as §1
# ETV2 = molecular target: T7, ETV2 (Homo sapiens, UniProt O00321 1-342)
# T7 sequence: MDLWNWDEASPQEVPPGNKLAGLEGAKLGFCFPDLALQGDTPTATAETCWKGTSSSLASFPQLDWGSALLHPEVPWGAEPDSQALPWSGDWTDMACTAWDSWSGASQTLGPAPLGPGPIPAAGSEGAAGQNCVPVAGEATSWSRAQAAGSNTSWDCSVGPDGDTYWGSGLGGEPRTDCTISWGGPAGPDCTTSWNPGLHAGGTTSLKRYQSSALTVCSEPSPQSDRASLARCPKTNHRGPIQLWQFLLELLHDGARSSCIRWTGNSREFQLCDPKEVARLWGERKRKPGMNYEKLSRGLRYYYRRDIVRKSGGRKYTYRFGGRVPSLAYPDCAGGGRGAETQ
# Summary of the method: as §1
# ETV1 = ETV1 (Homo sapiens, UniProt P50549 1-477)
# Summary of the method: as §1
# ERF = molecular target: T8, ERF (Homo sapiens, UniProt P50548 1-548)
# T8 sequence: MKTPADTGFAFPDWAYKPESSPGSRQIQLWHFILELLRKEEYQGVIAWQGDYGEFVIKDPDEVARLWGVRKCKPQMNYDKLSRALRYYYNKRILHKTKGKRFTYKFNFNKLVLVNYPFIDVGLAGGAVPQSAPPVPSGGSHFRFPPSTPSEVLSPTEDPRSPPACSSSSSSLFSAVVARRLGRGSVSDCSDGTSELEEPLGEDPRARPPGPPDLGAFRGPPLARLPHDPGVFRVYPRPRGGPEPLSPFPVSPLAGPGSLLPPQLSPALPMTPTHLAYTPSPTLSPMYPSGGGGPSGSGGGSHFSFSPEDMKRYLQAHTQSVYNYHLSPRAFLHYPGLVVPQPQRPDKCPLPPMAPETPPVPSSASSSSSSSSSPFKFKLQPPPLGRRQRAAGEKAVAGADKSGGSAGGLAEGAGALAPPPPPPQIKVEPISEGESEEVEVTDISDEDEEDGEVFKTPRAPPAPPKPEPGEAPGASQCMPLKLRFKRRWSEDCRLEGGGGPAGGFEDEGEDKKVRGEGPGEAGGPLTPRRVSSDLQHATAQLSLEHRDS
# Summary of the method: as §1
# ETV3L = molecular target: T9, ETV3L (Homo sapiens, UniProt Q6ZN32 1-361)
# T9 sequence: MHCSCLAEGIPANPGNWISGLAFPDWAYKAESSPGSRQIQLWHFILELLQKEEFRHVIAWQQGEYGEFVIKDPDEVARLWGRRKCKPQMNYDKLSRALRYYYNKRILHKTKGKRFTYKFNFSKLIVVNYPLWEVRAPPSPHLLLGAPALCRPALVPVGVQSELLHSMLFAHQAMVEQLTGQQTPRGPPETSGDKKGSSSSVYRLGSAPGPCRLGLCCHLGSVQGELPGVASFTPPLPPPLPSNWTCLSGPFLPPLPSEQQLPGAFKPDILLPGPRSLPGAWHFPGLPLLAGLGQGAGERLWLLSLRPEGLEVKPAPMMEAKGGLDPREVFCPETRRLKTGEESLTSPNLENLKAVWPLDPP
# Summary of the method: as §1
# ETS2 = molecular target: T10, ETS2 (Homo sapiens, UniProt P15036 1-469)
# T10 sequence: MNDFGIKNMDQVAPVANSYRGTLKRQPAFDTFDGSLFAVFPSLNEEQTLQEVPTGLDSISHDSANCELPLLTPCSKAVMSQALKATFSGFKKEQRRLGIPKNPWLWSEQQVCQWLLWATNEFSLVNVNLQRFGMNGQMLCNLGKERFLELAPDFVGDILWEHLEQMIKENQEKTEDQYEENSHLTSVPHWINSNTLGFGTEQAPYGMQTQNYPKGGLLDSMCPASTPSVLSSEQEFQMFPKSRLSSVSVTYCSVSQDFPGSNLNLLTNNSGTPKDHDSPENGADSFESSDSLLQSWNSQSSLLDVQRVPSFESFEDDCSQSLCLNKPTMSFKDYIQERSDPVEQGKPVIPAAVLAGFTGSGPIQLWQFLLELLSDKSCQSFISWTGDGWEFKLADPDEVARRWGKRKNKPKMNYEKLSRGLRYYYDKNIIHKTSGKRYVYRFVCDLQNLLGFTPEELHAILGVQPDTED
# Summary of the method: as §1
# SPDEF = molecular target: T11, SPDEF (Homo sapiens, UniProt O95238 1-335)
# T11 sequence: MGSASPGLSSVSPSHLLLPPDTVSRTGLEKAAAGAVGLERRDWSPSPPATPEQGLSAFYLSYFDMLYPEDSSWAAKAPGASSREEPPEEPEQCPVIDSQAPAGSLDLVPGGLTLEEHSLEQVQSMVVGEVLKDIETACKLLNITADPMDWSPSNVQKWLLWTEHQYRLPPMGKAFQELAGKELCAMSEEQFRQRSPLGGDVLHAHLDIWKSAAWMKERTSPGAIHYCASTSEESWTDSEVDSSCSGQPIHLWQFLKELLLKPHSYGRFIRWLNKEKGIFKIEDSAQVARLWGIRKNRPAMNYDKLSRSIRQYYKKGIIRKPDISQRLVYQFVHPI
# Summary of the method: as §1
# ETV7 = molecular target: T12, ETV7 (Homo sapiens, UniProt Q9Y603 1-341)
# T12 sequence: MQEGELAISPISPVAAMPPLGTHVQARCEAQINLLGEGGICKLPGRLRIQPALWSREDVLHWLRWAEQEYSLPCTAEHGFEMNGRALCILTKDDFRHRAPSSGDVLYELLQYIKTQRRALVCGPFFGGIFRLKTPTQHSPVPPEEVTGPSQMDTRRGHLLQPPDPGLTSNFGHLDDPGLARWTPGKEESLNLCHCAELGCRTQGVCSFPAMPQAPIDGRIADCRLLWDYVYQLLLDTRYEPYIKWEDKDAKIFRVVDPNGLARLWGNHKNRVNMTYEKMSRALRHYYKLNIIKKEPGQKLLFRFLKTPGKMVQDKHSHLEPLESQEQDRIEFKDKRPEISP
# Summary of the method: as §1
# ETV3 = molecular target: T13, ETV3 (Homo sapiens, UniProt P41162-2 1-143)
# T13 sequence: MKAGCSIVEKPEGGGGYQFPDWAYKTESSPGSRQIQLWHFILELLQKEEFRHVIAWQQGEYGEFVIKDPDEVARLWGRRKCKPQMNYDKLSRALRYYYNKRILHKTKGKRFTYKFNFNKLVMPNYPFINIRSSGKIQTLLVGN
# Summary of the method: as §1
# Sequence of ELF4 (Q99607 whole entry): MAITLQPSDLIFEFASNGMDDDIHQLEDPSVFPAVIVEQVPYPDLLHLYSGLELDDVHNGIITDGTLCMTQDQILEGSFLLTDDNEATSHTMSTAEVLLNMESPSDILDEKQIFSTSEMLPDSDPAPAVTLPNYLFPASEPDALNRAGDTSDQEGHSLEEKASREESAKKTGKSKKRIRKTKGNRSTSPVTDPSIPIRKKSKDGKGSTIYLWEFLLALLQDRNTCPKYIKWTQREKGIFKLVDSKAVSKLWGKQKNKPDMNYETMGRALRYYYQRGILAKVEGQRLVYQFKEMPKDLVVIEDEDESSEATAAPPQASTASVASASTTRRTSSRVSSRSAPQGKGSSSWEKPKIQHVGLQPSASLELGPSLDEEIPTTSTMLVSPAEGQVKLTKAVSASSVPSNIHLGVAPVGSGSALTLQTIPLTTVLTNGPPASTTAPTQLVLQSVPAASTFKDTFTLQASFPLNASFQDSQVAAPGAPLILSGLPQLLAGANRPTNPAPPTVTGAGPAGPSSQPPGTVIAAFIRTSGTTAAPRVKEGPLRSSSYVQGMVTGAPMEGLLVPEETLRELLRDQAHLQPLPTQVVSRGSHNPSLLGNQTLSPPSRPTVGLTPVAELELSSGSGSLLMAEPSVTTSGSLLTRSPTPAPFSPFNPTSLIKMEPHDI
# Sequence of ETV1 (P50549 whole entry): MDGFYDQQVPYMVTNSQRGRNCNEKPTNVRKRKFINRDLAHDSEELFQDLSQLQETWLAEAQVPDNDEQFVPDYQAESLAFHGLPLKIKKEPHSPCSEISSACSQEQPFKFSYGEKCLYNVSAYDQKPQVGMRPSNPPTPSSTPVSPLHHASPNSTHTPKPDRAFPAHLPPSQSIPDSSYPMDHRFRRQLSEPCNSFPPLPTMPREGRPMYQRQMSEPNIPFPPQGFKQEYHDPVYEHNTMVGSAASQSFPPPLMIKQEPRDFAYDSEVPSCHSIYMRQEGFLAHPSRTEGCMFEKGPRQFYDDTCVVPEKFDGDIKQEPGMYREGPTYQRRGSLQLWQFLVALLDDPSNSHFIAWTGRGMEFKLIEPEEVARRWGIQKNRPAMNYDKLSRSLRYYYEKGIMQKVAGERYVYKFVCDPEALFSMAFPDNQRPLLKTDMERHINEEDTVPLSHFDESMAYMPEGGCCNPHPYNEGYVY
# Sequence of ETV5 (P41161 whole entry): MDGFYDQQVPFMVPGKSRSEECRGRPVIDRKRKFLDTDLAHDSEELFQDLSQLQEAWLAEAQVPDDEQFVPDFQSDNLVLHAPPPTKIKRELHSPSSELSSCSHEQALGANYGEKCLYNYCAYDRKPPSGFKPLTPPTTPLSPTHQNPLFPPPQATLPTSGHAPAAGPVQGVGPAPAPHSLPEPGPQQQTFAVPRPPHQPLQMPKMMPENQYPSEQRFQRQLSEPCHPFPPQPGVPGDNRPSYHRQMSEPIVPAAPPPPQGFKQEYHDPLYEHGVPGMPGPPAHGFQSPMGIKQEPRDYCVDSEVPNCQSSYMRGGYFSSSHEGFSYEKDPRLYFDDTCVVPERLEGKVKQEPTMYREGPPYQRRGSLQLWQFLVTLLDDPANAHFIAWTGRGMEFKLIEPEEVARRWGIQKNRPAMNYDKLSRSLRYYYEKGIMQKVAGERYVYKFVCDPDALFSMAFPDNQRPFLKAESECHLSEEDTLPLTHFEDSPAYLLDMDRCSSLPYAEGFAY
sequence,measurement,setting,value
TAGGGC,binding signal,ELK1,"1.07 fold enrichment (6-mer frequency, TF over GST control)"
same,binding signal,GABPA,"1.01 fold enrichment (6-mer frequency, TF over GST control)"
same,binding signal,ERG,"1.01 fold enrichment (6-mer frequency, TF over GST control)"
same,binding signal,EHF,"1.18 fold enrichment (6-mer frequency, TF over GST control)"
same,binding signal,FEV,"1.06 fold enrichment (6-mer frequency, TF over GST control)"
same,binding signal,ETV5,"1.03 fold enrichment (6-mer frequency, TF over GST control)"
same,binding signal,ELF4,"1.03 fold enrichment (6-mer frequency, TF over GST control)"
same,binding signal,ELK4,"1.02 fold enrichment (6-mer frequency, TF over GST control)"
same,binding signal,ETV2,"1.12 fold enrichment (6-mer frequency, TF over GST control)"
same,binding signal,ETV1,"1.06 fold enrichment (6-mer frequency, TF over GST control)"
same,binding signal,ERF,"1.09 fold enrichment (6-mer frequency, TF over GST control)"
same,binding signal,ETV3L,"1.04 fold enrichment (6-mer frequency, TF over GST control)"
same,binding signal,ETS2,"1.06 fold enrichment (6-mer frequency, TF over GST control)"
same,binding signal,SPDEF,"1.01 fold enrichment (6-mer frequency, TF over GST control)"
same,binding signal,ETV7,"1.07 fold enrichment (6-mer frequency, TF over GST control)"
same,binding signal,ETV3,"1.03 fold enrichment (6-mer frequency, TF over GST control)"
